Test results reported in ChEMBL document CHEMBL3988442, “University of Dundee, Small-Polar-MMV Screening Library” (2021).
For some of these results: Results with a measured potency or affinity are listed apart.

How the values were obtained:
Set-up in all cases: scale not given: direction of the effect not stated beside the values
[1] = molecular target: Protein translocase subunit SecA (Escherichia coli (strain K12)) (UniProt P10408); test: Assay to Identify E. coli SecA ATPase Inhibitors; format: functional; details: 30 µM
[2] = molecular target: T1, Ubiquitin-activating enzyme e1, putative (Leishmania donovani (strain BPK282A1)) (UniProt E9BSI1); test: Leishmania donovani Ubiquitin Activating Enzyme (LdE1); format: functional; details: 30 µM
T1 sequence (whole entry): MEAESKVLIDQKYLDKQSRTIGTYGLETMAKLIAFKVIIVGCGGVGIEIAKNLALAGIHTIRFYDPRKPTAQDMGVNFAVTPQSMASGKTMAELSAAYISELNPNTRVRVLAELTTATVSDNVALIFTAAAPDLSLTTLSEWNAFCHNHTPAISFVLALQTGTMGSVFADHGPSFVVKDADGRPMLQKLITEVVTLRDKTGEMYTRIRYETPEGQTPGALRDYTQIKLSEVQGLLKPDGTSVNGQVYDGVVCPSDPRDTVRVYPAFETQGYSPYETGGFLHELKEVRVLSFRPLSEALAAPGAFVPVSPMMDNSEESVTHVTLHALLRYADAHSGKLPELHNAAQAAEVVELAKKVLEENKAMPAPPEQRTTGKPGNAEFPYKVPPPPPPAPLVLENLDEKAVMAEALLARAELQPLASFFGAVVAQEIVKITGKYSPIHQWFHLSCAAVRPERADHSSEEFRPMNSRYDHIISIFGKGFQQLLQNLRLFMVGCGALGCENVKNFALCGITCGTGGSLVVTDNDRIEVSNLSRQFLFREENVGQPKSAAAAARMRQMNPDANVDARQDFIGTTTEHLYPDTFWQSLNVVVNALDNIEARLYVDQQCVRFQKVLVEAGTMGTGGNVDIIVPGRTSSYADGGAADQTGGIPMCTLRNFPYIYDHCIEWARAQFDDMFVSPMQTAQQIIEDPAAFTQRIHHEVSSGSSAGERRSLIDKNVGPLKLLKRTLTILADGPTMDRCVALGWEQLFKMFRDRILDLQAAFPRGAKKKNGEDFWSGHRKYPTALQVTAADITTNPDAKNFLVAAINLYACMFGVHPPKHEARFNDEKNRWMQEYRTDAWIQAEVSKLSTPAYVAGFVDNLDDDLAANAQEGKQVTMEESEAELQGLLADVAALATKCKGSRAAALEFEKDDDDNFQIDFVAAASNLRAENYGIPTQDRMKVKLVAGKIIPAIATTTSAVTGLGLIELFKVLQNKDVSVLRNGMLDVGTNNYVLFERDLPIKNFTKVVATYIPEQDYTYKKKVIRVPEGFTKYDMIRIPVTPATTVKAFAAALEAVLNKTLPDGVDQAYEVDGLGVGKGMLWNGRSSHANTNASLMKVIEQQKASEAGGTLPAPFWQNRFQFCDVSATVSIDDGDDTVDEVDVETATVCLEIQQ

[3] = molecular target: AMP-activated protein kinase, AMPK (Homo sapiens) (UniProt P54646+O43741+P54619+Q9UGJ0+Q9Y478+Q13131+Q9UGI9); test: AMP-dependent Kinase enzyme assay. An in vitro enzyme assay that detects ADP turnover that is directly proportional to AMPK activity. This uses naive AMPK that is activated during the assay with MK-8722; format: functional; details: 30 µM
[4] = molecular target: Sialic acid-binding Ig-like lectin 9 (Homo sapiens) (UniProt Q9Y336); test: Hs-Siglec9 ALPHAscreen SOP 20170721; details: 10 µM
Trypanosoma cruzi = test: Trypanosoma cruzi phosphomannomutase and mannose-1-phosphate guanylyltransferase assay; format: functional; details: 10 µM
[5] = molecular target: T2, Arginase-2, mitochondrial (Homo sapiens) (UniProt P78540); test: in vitro enzyme assay to detect the production of urea directly proportional to the activity of Arginase II; format: functional; details: 33.3 µM; also: in the data most compounds retested in dose-response had high values
T2 sequence (whole entry): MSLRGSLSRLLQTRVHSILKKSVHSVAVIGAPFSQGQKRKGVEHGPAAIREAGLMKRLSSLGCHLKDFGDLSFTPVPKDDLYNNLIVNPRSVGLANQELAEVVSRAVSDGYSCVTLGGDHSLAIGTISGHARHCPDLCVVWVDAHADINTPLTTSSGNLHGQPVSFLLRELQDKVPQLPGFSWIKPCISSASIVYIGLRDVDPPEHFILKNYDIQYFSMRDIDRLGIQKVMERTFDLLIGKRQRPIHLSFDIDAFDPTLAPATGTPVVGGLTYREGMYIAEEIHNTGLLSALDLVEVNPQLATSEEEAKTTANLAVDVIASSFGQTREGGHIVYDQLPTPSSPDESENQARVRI

[6] = molecular target: T3, Proteasome subunit beta (Trypanosoma cruzi) (UniProt O96673); test: Trypanosoma cruzi proteasome chymotrypsin-like activity (TcProtChymo) assay.; also: in the data most compounds retested in dose-response had high values; format: functional; details: 9.37 µM
T3 sequence (whole entry): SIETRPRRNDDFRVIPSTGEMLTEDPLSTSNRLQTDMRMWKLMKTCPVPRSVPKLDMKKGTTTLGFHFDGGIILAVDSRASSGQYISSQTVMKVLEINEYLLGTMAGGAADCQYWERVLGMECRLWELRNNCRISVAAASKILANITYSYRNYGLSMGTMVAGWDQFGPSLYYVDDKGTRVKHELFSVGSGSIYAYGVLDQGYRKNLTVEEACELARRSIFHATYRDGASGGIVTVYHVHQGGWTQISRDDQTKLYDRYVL

Homo sapiens = organism: Homo sapiens; test: To identify inhibition of the IFN signalling (Jak-Stat) pathway via expression of an eGFP reporter gene under the control of an IFN-stimulated response element (ISRE) containing MxA promoter.; format: functional; details: 30 µM
[7] = molecular target: T4, Tyrosyl-tRNA synthetase, putative (Trypanosoma cruzi (strain CL Brener)) (UniProt Q4DSP6); test: Trypanosoma cruzi tyrosyl tRNA synthetase (TcYRS) _High Tyrosine SOP; format: functional; details: 30 µM; also: in the data most compounds retested in dose-response had high values
T4 sequence (whole entry): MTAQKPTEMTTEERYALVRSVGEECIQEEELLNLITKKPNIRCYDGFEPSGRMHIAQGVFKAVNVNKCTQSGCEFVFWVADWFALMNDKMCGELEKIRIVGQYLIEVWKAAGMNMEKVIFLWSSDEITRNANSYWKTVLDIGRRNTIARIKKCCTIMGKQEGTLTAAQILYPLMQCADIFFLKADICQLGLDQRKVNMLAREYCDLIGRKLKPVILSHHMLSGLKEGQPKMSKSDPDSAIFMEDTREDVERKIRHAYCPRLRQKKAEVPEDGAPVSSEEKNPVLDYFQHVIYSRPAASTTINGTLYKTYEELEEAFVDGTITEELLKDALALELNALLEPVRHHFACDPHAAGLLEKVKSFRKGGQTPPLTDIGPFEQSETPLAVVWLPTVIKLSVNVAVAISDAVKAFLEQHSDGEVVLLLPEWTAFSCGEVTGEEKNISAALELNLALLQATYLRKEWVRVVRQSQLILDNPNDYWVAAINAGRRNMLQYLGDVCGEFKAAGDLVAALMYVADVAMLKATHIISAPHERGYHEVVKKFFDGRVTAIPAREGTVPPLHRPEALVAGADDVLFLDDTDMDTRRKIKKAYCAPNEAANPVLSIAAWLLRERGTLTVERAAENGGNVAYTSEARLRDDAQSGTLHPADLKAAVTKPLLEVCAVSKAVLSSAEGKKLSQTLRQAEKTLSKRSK

[8] = molecular target: T4, Tyrosyl-tRNA synthetase, putative (Trypanosoma cruzi (strain CL Brener)); test: Trypanosoma cruzi tyrosyl tRNA synthetase (TcYRS) SOP; format: functional; details: 30 µM
[9] = molecular target: Chromo domain-containing protein 1 (Saccharomyces cerevisiae (strain ATCC 204508 / S288c) (Baker's yeast)) (UniProt P32657); test: ScCHD-1 Enzyme Inhibition Assay; format: functional; details: 30 µM; also: in the data most compounds retested in dose-response had high values
Chain of Chromo domain-containing protein 1 (Saccharomyces cerevisiae (strain ATCC 204508 / S288c) (Baker's yeast)) (P32657 whole entry, the tested form may be a part): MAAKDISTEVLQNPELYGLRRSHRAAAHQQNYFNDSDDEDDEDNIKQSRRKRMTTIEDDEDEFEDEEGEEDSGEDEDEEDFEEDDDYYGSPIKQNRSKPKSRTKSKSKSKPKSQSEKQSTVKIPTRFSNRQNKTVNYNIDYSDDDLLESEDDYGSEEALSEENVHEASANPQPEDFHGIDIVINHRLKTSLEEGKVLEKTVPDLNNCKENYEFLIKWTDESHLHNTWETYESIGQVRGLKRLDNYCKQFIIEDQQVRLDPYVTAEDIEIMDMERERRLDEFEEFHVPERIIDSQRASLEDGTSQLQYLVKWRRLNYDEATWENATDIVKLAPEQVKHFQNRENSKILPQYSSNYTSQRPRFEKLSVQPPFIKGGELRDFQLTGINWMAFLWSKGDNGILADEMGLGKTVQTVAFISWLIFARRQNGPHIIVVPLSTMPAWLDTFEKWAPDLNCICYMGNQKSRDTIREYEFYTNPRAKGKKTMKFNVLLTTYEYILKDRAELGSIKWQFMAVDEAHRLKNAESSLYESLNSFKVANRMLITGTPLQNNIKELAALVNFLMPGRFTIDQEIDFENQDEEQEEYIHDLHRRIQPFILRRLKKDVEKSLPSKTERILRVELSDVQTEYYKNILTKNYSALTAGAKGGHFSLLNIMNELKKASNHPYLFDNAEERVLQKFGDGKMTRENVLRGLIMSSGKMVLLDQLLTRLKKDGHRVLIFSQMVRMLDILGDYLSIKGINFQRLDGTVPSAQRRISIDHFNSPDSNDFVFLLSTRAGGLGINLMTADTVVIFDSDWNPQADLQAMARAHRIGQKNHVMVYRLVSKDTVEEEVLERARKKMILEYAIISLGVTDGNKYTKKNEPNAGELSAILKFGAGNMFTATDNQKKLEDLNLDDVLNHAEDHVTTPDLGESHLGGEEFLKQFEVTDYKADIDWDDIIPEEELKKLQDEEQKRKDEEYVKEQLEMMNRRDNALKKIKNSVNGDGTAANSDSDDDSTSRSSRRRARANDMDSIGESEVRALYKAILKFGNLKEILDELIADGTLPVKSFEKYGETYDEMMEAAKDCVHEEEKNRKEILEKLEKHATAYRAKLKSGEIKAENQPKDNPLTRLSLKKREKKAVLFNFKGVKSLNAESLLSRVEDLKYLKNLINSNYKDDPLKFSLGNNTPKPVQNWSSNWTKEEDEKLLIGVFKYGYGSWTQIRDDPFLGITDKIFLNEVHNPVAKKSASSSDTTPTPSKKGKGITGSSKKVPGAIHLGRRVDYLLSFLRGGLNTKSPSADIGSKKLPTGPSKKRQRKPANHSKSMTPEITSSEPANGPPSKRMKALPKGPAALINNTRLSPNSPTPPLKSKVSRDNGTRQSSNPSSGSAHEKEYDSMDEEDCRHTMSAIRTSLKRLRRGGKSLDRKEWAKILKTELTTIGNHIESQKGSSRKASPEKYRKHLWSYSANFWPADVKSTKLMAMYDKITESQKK

Chain of Sialic acid-binding Ig-like lectin 9 (Homo sapiens) (Q9Y336 whole entry): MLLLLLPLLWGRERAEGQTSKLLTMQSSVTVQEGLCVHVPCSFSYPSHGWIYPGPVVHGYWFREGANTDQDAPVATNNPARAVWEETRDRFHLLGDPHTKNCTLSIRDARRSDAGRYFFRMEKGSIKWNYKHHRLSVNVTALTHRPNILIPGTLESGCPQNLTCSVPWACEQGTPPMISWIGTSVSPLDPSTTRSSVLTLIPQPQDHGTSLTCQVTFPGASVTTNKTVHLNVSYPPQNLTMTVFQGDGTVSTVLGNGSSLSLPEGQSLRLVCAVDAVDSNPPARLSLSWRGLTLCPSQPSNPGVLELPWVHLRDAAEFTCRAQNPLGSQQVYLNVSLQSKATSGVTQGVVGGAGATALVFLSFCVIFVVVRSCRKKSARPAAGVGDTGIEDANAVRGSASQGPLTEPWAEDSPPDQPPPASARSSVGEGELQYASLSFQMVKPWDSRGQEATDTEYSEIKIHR
Chain of Protein translocase subunit SecA (Escherichia coli (strain K12)) (P10408 whole entry): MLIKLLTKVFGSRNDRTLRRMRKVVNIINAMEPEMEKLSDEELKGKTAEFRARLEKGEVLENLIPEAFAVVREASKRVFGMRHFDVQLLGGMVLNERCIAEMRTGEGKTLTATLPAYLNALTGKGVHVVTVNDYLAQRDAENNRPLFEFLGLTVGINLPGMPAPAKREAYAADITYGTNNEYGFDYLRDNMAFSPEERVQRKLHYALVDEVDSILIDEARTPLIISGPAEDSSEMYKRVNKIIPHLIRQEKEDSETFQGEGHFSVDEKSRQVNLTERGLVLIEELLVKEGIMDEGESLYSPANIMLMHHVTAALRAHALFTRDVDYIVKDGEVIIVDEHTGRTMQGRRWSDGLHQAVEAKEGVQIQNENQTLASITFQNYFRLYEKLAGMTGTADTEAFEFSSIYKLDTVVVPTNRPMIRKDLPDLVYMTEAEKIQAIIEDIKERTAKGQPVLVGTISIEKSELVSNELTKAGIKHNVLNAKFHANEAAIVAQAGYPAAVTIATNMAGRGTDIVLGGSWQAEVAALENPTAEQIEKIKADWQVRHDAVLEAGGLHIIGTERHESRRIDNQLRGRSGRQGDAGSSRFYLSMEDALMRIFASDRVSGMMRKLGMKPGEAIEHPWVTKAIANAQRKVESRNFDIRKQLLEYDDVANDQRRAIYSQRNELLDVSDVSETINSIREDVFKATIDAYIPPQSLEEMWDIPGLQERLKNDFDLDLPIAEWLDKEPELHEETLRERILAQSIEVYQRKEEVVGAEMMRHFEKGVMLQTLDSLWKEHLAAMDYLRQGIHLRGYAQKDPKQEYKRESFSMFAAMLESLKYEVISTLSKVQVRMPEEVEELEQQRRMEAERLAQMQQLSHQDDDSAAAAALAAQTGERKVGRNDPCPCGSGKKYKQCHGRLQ

Structure (SMILES) | Percent Effect [1] [%] | Percent Effect [2] [%] | Percent Effect [3] [%] | Percent Effect [4] [%] | Percent Effect (Trypanosoma cruzi) [%] | Percent Effect [5] [%] | Percent Effect [6] [%] | Percent Effect (Homo sapiens) [%] | Percent Effect [7] [%] | Percent Effect [8] [%] | Percent Effect [9] [%]
O=C(c1ccc(O)cc1)N1CCN(C(=O)c2ccc3c(c2)COC3)CC1 | -4.15 | 10.1 | -4.98 | 13.3 | -1.98 | -2.66 | 4.01 | -19.9 | 4.43 | 8.86 | -6.29
Cn1cnc2c1CCN(Cc1noc(-c3ccccc3)n1)C2 | -4.07 | 15.8 | -9.94 | 14.2 | 3.08 | -2.52 | 1.27 | -13.4 | 6.4 | 11.1 | 0.774
COCC1CCN(C(=O)c2cccc(S(=O)(=O)NC3CCCC3)c2)C1 (stereo not drawn) | 1.68 | 16.2 | -0.427 | 10.5 | 1.66 | 10.2 | 17.4 | 13.5 | 5.38 | 21 | -13.4
CCN(CC)C(=O)CCNC(=O)Cc1nc(-c2ccco2)oc1C | -7.31 | -2.67 | -3.57 | -1.71 | -5.75 | -0.521 | 17.3 | -3.68 | -1.64 | 3.7 | -7.39
COc1cc(CNCc2c(C(C)C)nn(C)c2N(C)C)ccn1 | -0.0523 | 15.8 | -8.02 | 2.55 | 1.13 | -3.06 | 14 | -9.51 | 4.41 | 4.88 | -6.52
Cc1cnc(C)c(N2CCN(Cc3ccc(-c4cc[nH]n4)o3)CC2)n1 | -0.779 | 10.7 | -20.1 | 21.3 | 5.94 | 7.29 | 22.7 | 32 | 7.1 | 16.1 | -4.34
O=C(COc1ccccc1)N1CCC[C@]2(C[C@H](OCC3CC3)CO2)C1 | -0.456 | 7.79 | 0.996 | -3.06 | -3.45 | 14.8 | 22.1 | 3.98 | 8.47 | 16.7 | -7.91
COCC(O)CNC(=O)c1cnc(-c2ccccc2)nc1O (stereo not drawn) | 2.38 | 8.11 | -5.21 | 5.6 | 3.28 | -0.476 | 8.97 | 13.5 | 8.99 | 19.5 | -0.825
